FBPA coupling cs: qHTS Assay for Inhibitors of Fructose-1,6-bisphosphate Aldolase from Giardia Lamblia: Coupling assay counterscreen | coupling enzyme system counterscreen, AmpLite Red fluorescence | activity change, negative = inhibition, % at 58.2 µM, hits read low | AID 2472, 2010 | actives 0.67% (n = 290,000); in the data active = activity change below about -30%
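Activity here indicates interference with the coupling reaction, not aldolase inhibition. Compounds at 57.5 uM final met coupling enzymes for 10 min at RT; substrate and AmpLite Red detection followed, with a 525/598 nm fluorescence read after 20 min.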
GALK inh: qHTS Assay for Inhibitors of Human Galactokinase (GALK) | P51570 | actives 0.007% (n = 270,000) | Potency, µM (highest dose often 57.5 µM), inactives show at the top dose activity change, negative = inhibition, hits mostly inhibitors | Purified GALK, Kinase-Glo residual ATP luminescence; note: potency is the fitted concentration of half-maximal effect
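Human GALK (5 nM) with 35 uM ATP and 100 uM galactose in 20 mM HEPES pH 8.0, 5 mM MgCl2, 60 mM NaCl, 1 mM DTT, 0.01% BSA. After 1 h at room temperature, leftover ATP was read by Kinase-Glo Plus luminescence.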
USP2a inh: qHTS Assay for Inhibitors of Ubiquitin-specific Protease USP2a Using CHOP2 as the Reporter; USP2 core, Ub-CHOP2 coupled fluorogenic reporter, 485/531; Potency, µM (titrated, usually from 38.3 µM), inactives show at the highest dose activity change, negative = inhibition, most hits filed as inhibitors; AID 463254, 2010; actives 0.01% (n = 330,000); Ubiquitin carboxyl-terminal hydrolase 2 (Homo sapiens), O75604;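 note: potency is the fitted concentration of half-maximal effect; plate controls were DMSO wells for no effect and full inhibition by NEM control for full effect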
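Cell-free coupled assay: 10nM USP2 core preincubated 30min RT with compound in Tris-HCl pH 8.0/CaCl2/CHAPS buffer, then 25nM Ub-CHOP2 and 25nM reporter substrate; fluorescence (Ex 485/Em 531) read after 60min RT, normalized to NEM inhibition, concentration-response curves fitted.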
PLK1 PBD inh: qHTS for Inhibitors of PLK1-PDB (polo-like kinase 1 - polo-box domain): Primary Screen; Plk1 PBD binding of FITC phosphopeptide, fluorescence polarization; Potency, µM, inactives show max response, negative = inhibition, usual class: inhibitors; actives 2.8% (n = 360,000); note: potency is the fitted concentration of half-maximal effect; series mostly up to about 57 µM; nearly all actives have a fitted effect of over 65% in size
VDR inhibitor: Inhibitors of the vitamin D receptor (VDR): qHTS. Vitamin D3 receptor (Homo sapiens), P11473. VDR-SRC2-3 peptide fluorescence polarization, 2 h. Potency, µM, without a hit: max response, negative = inhibition, actives largely listed as inhibitors. actives 0.93% (n = 400,000). AID 504847, 2011; note: potency is the fitted concentration of half-maximal effect
Target sequence (P11473 whole entry, looked up): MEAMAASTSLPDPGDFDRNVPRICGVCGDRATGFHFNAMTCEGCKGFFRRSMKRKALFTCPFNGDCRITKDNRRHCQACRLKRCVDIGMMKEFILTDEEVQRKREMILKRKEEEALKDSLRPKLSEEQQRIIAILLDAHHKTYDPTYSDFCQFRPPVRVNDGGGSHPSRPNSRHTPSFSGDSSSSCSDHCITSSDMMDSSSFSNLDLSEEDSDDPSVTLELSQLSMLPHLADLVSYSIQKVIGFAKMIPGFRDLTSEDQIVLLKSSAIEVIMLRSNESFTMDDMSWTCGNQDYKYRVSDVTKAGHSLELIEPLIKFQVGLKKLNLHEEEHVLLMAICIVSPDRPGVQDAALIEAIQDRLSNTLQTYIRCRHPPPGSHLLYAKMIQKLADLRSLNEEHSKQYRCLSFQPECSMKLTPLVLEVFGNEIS
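Fluorescence polarization assay of small-molecule disruption of VDR binding to coregulator peptide SRC2-3. Compounds and controls pin-transferred, then read after 2 h incubation at ambient room temperature.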
USP1-UAF1 inh: Inhibitors of USP1/UAF1: Primary Screen; Ubiquitin carboxyl-terminal hydrolase 1 (Homo sapiens), O94782; recombinant USP1/UAF1, Ub-Rhodamine cleavage fluorescence; Potency, µM (top dose mostly 57.1 µM), without a hit: top-dose activity change, negative = inhibition, usual class: inhibitors; actives 0.23% (n = 390,000); AID 743255, 2014; note: potency is the fitted concentration of half-maximal effect; nearly all actives have a fitted effect of over 60% in size
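In this screen, compounds sit with the deubiquitinase complex (1nM) for 15 min at room temperature before Ub-Rho is added at 150nM final. Fluorescence rise is then followed for 6 reads every 60 seconds.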
Numbers without * were called inactive; ? = inconclusive; . = not tested or not shown; ! = not active in a repeat. In the library only some 3.2% were active in any assay of this set; here they are far more common. Unless noted, calls come from the whole dose curve; as a rule, active = well fitted curve in the direction sought with a large enough effect; inconclusive = small, poorly fitted or top-dose-only effect, or another doubt; inactive = no such curve, though single readings can be large; an effect the other way counts as inactive or inconclusive. Unless noted, % is set by controls: 0 for no effect and ±100 for the full control effect.

SMILES	FBPA coupling cs	GALK inh	USP2a inh	PLK1 PBD inh	VDR inhibitor	USP1-UAF1 inh
O=C1NC(=O)C(=O)C(=O)N1	-60*	.	.	.	3.2µM*	.
FC(F)(F)c1ccccc1CCN1CCNCC1	1	-2%	6%	-9%	-13%	-28%
COc1ccc(N2C(=O)NC(=O)/C(=C/c3ccc4c(c3)Cc3ccccc3-4)C2=O)cc1	4	-2%	-1%	.	.	.
Cn1c(O)c(C(=Nc2ccccc2)SCc2ccc(Cl)cc2)c(=O)n(C)c1=O	-4	-3%	-15%	27µM*	?	-6%
CCCCCn1c(=O)c(C(=O)NCc2ccccc2Cl)c(O)c2ccccc21	-4	2%	-2%	-3%	2%	2%
Cn1c(N)c(C(=O)COC(=O)Cc2ccccc2)c(=O)n(C)c1=O	.	.	0%	-5%	-12%	1%
Clc1ccccc1C1NCc2ccccc2-n2cccc21 (centres undefined)	-3	0%	0%	-14%	6%	-17%
Cc1cccc(N2C(=O)NC(=O)/C(=C\c3cc(C)n(-c4sc5c(c4C#N)CCCC5)c3C)C2=O)c1C	1	-5%	-1%	0.75µM*	16µM*	?
CC1=C(O)C(=O)C=C2C1=CC=C1C2(C)CCC2(C)C3CC(C)(C(=O)O)CCC3(C)CCC12C (centres undefined)	.	.	.	2.1µM*	28µM*	-21%
CCOC(=O)[C@]12Cc3cc4ccccc4cc3[C@H]1N(Cc1ccccc1)C(=O)c1ccccc12	.	.	.	12µM*	.	.
COCCCNC(=O)c1c(NC(=O)c2ccccc2Cl)n(Cc2ccccc2)c2nc3ccccc3nc12	-3	1%	0%	14%	-22%	-4%
CC[C@@H](CO)NC(=O)[C@H]1C=C2c3cccc4c3c(cn4C)C[C@H]2N(C)C1	-42*	.	.	.	32µM*	.
CNS(=O)(=O)c1ccc(N=Cc2c(O)n(-c3cccc(C)c3)c(=O)[nH]c2=O)cc1	-3	13%	1%	?	?	-5%
C[C@@H](CO)NC(=O)[C@@H]1C=C2c3cccc4[nH]cc(c34)C[C@H]2N(C)C1	-18	.	.	.	.	.
CC(C)(C)C(=O)c1cn(Cc2ccccc2)c2ccccc12	-9	0%	-2%	-7%	-11%	-20%
Cc1ccc(C2=NN(CCC(=O)N3CCC4(CC3)OCCO4)C(=O)CC2)cc1	0	-1%	0%	-3%	-4%	2%
CN1C(=O)[C@]23CC4=CC=C[C@H](O)[C@H]4N2C(=O)[C@@]1(CO)SS3	-8	.	.	.	4µM*	.
CN1C(=O)C(Cc2cccc3ccccc23)C(=O)N(C)C1=O	-21	2%	0%	21µM*	?	?
Cc1ccc(N2C(=O)NC(=O)/C(=C/C=C/c3ccco3)C2=O)cc1	2	-3%	0%	?	25µM*	-1%
O=C(O)Cn1cc(/C=C2\C(=O)NC(=O)N(Cc3ccco3)C2=O)c2ccccc21	-6	-1%	0%	9.5µM*	?	-12%
Cc1cc(-c2ccccc2)cc(C)[n+]1Cc1ccccc1	.	.	1%	-15%	-4%	-11%
CS/C(N)=C(C#N)/C(C#N)=C(\N)SC	2	.	.	.	45µM*	.
COCCCn1c(N)c(C(=O)NCc2ccco2)c2nc3ccccc3nc21	-35*	?	-1%	-7%	2%	?
O=C(O)c1ccccc1N=Nc1c(O)[nH]c(=O)[nH]c1=O	-5	-2%	2%	1%	12%	-12%
CC(C)(C)C(O)C(Oc1ccc(-c2ccccc2)cc1)n1cncn1 (centres undefined)	-1	.	.	.	-12%	.
SMILES	FBPA coupling cs	GALK inh	USP2a inh	PLK1 PBD inh	VDR inhibitor	USP1-UAF1 inh
COc1ccc(/C=C2/C(=O)N(c3ccccc3)N=C2C)cc1	.	.	.	3.8µM*	89µM*	-20%
CCOC(=O)c1sc(/N=C/c2c(O)n(-c3cccc(C)c3)c(=O)[nH]c2=O)c(C#N)c1C	2	0%	-2%	19µM*	?	-23%
Cn1cnc([N+](=O)[O-])c1Sc1ccc([N+](=O)[O-])cc1	0	2%	-3%	11µM*	-28%	-3%
Cc1cc(/C=C2\C(=O)NC(=O)N(c3ccc(F)cc3)C2=O)c(C)n1-c1cccc(C(=O)O)c1	3	-4%	2%	17µM*	9%	-26%
Cc1cc(/C=C2\C(=O)NC(=O)N(c3ccc(Cl)cc3)C2=O)c(C)n1C	1	1%	3%	-9%	-6%	-10%
O=C1CC(=O)N(c2cccc(F)c2)C(=O)N1	0	0%	2%	-6%	-20%	-16%
COc1cc(/C=C2\C(=O)NC(=O)N(c3ccc(C)cc3)C2=O)cc(OC)c1O	-29	0%	1%	?	-28%	-12%
CCCOc1ccc(C(C)=O)cc1Cc1c(O)[nH]c(=S)[nH]c1=O	2	7%	1%	30µM*	?	-12%
COC(=O)C1=C(c2ccc(F)cc2OCc2ccccc2)C[C@@H]2CC[C@H]1N2C(=O)NCc1cccc(F)c1	.	.	2%	21µM*	?	5%
CCOC(=O)[C@]12Cc3c(cc(OC)c(OC)c3OC)[C@H]1N(Cc1ccccc1)C(=O)c1ccccc12	.	.	.	-3%	-8%	6%
CCOC(=O)c1c(C)c(P(=S)(N2CCOCC2)N2CCOCC2)n(C)c1C	1	0%	1%	27µM*	7%	-25%
COC(=O)Cn1cc(/C=C2\C(=O)NC(=O)N(c3ccccc3)C2=O)c2ccccc21	1	-3%	1%	?	13%	-3%
CCOC(=O)[C@]12Cc3cc(Cl)ccc3[C@H]1N(Cc1ccccc1)C(=O)c1cc(OC)ccc12	.	.	.	11µM*	.	.
COc1ccc(/C=C2\C(=O)NC(=O)N(CCC3=CCCCC3)C2=O)c(OC)c1	1	-1%	1%	1.7µM*	?	-13%
O=c1[nH]sc2cc(F)ccc12	3	4%	0%	3.8µM*	7.1µM*	2%
Cc1c(O)c(O)cc2c1CC=C1[C@]3(C)CC[C@]4(C)CC[C@@](C)(C(=O)O)CC4[C@]3(C)CC[C@]12C (some centres undefined)	-1	.	.	.	?	.
COc1ccc(S(=O)(=O)N(C)C[C@H]2Oc3c(NC(=O)NC4CCCCC4)cccc3C(=O)N([C@H](C)CO)C[C@@H]2C)cc1	.	.	3%	-7%	6%	?
